Experimental data: PubChem BioAssay AID1224865 (Sanford-Burnham Center for Chemical Genomics, 2016)
Out of some 360,000 compounds screened, about 1,100 (0.31%) were called active. The sample as a whole holds a higher share of actives than the screen did. Values without a mark were called inactive. Cut-off read from the data, not from the text of the source: active = activity change above about 30% (passing the limit was not always enough); inactive = the rest.

target: Hepatocyte nuclear factor 4-alpha (Homo sapiens) (UniProt P41235); assay: change in binding of human HNF4A to DNA, primary screen, biochemical, fluorescence polarization, FITC-DNA (AID 1224865); settings: 1 h, at 10 µM, stronger effect = higher value
Sequence (P41235 whole entry, looked up): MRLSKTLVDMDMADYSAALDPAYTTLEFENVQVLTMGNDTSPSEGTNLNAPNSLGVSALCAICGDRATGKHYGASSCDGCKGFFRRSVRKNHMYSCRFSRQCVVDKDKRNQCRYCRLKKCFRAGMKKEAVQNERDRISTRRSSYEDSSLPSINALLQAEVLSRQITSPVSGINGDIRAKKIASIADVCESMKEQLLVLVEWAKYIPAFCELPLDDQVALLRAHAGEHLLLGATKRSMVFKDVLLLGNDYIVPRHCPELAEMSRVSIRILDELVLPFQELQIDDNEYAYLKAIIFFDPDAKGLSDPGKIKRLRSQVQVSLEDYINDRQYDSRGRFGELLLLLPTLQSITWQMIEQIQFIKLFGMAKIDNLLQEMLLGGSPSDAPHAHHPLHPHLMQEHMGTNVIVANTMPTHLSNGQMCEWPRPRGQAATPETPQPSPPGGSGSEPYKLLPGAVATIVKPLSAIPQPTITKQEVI

| SMILES | activity change |
| --- | --- |
| CCc1nnc(NC(=O)c2ccco2)s1 | 0.04% |
| O=C(COC(=O)c1cc(S(=O)(=O)N2CCOCC2)ccc1F)NC1CC1 | -0.17% |
| CC1C(=O)N2CCCc3cc(S(=O)(=O)NCc4ccc(F)cc4)cc1c32 (stereo unspecified) | -0.59% |
| O=C1CSC(c2cccc(F)c2)N1c1ccc(O)cc1 (stereo unspecified) | 1.06% |
| C=CCn1c(SCc2cccc(F)c2)nc2cc(C(=O)N3CCC(C(N)=O)CC3)ccc2c1=O | 2.05% |
| COc1ccc2oc(N)nc2c1 | 0.82% |
| Cc1c(C(=O)Nc2cccc(Cl)c2)cn2c(nc3ccccc32)c1C#N | 0.36% |
| c1ccc2cc3[nH]c(CN4CCCCC4)nc3cc2c1 | 33.4% (active) |
| Cc1nc(N)sc1N=Nc1c(C)n(C)n(-c2ccccc2)c1=O | 6.08% |
| Cc1cc(NC(=O)CSc2nc(=O)cc(N)n2-c2ccc(F)cc2)no1 | -1.93% |
| CC(C)c1ccc2oc(=O)cc(CN3CCN(Cc4ccccc4)CC3)c2c1 | 2.71% |
| CN1OC[C@@H]2CN(C(=O)c3cccnc3)[C@H](c3ccc(N4CCCCC4)cc3)C[C@@H]21 | 10.4% |
| COc1cc(/C=N\NC(=O)c2nonc2N)c(OC)cc1Br | -0.19% |
| Cc1ccc2[nH]c(=O)c(CN3CCCCC3)c(-c3ccccc3)c2c1 | -1.94% |
| CCN1/C(=C\c2ccc3ccccc3[n+]2CC)Sc2cc(C)ccc21 | 81.5% (active) |
| Cc1cc(NC(=O)CSc2nnnn2-c2ccc(F)cc2)no1 | 2.72% |
| CC(C)Oc1ccc(C(=O)NCC(=O)Nc2ccc3c(c2)CCC3)cc1 | -0.66% |
| COc1ccccc1C(=O)N1CCN=C1SCc1cccnc1 | 2.47% |
| Cc1ccc(CSCC(=O)N(C)CC(=O)Nc2cccc(F)c2)cc1 | -2.3% |
| CCCC(O)(CCC)C(=O)NN(C(=O)CCl)c1cccc(C)c1 | 0.04% |
| O=C(CCCn1c(=O)c2sccc2n(CC(=O)NCC2CCCO2)c1=O)NCc1ccco1 (stereo unspecified) | -1.63% |
| Cc1cccn2c(=O)c(/C=C3\SC(=S)N(CC(C)C)C3=O)c(NCCCOC(C)C)nc12 | 82.9% (active) |
| CN(C)c1ccc(-n2cccc2/C=N/n2cnnc2)cc1 | -0.7% |

| SMILES | activity change |
| --- | --- |
| CSc1ccc(C#N)cc1NC(=O)c1ccc(Cl)cc1 | 2.01% |
| CC1(C)C/C(=C(/C#N)C(N)=O)CCO1 | -0.48% |
| O=C1/C(=C/c2coc3ccc(O)cc3c2=O)SC(=S)N1c1ccccc1 | 55.6% (active) |
| CC[n+]1cc(C)ccc1/C=C/c1ccc(N(C)C)cc1 | 76.1% (active) |
| CCc1ccc2nc3sc(C(=O)Nc4nnc(CC)s4)c(N)c3cc2c1 | 45.1% (active) |
| CC(C)(C)NC(=O)c1ccc(Cn2cc(C(F)(F)F)ccc2=O)cc1 | -4.39% |
| CCOc1[nH]n(-c2ccc(Cl)cc2)c(=O)c1C=Nc1ccc(O)cc1 | -5.55% |
| COc1ccc(CCNC(=O)CN(C)S(=O)(=O)c2ccc3nc(C)sc3c2)cc1OC | 3.34% |
| COc1ccccc1N1CCN(C(=O)C(=O)N/N=C/c2ccccc2F)CC1 | -1.71% |
| N/C(=N\S(=O)(=O)c1ccc(Cl)cc1)N1CCOCC1 | 4.34% |
| Cc1ccc(CNC(=O)c2cccc3c2C(=O)c2ccc(N4CCC(C)CC4)cc2S3(=O)=O)cc1 | 45.8% (active) |
| CSc1sc(C)cc1C1C(C#N)=C(N)N(c2cccnc2)C2=C1C(=O)CCC2 (stereo unspecified) | -3.92% |
| Cc1ccc(N2C(=O)C(CC(=O)Nc3cccc(F)c3)N(CCc3ccncc3)C2=O)cc1 (stereo unspecified) | 0.66% |
| Cc1nc(-c2ccccc2)cn2c1nc1ccccc12 | 43.5% (active) |
| O=C(CCN1C(=O)C2CCCCC2C1=O)Nc1ccc(OC(F)F)cc1 (stereo unspecified) | 1.26% |
| CCOc1ccc(-c2nc(C)sc2CC(=O)O)cc1 | 1.37% |
| Cc1ccc(Cl)cc1NC(=S)N(CCN(C)C)Cc1cccs1 | -2.05% |
| COc1cccc(-c2nc3nc(C)cc(C)n3c2NC2CCCCC2)c1 | 3.94% |
| CCOC(=O)/C(C#N)=C/c1ccc(N2CCCCC2)cc1 | 42.2% (active) |
| O=C1CCC(C(=O)N2CCCCO2)CN1Cc1cccc(C(F)(F)F)c1 (stereo unspecified) | 1.26% |
| COc1cc(/C=C2/SC(=S)N(Cc3ccccc3)C2=O)cc(OC)c1O | 48.1% (active) |
| COC(=O)c1c(C)oc(C)c1S(=O)(=O)Nc1ccc(C(C)C)cc1 | -0.92% |
| CC(C)c1ccc(Nc2nnc(SCC(=O)c3nnc(-c4ccccc4)o3)s2)cc1 | 7.36% |

| SMILES | activity change |
| --- | --- |
| CC1=CC2=NC(=O)/C(=C/c3coc4ccccc4c3=O)C(=N)N2O1 | 6.6% |
| O=C(CCc1nnc2ccc(NCCCN3CCCC3=O)nn12)NCc1ccccc1Cl | 1.08% |
| COc1cc(C)c(CN2CCN(C(=O)CCC(=O)c3ccc(C)s3)CC2)cc1OC | -0.43% |
| O=C(CO/N=C/c1ccc(OC(F)F)cc1)NCc1ccc(F)cc1 | -1.87% |
| COc1cc(/C=C(\C#N)c2nc3ccccc3[nH]2)ccc1O | 50.5% (active) |
| O=S(=O)(Cc1ccc(Cl)cc1Cl)c1ccc(Cl)cc1 | 1.8% |
| CCN(CC)C(=O)CSC(Nc1cccc(F)c1)=C(C#N)C#N | 44.9% (active) |
| COc1ccc(NC2=CC(=S)NC(C)(C)C2)cc1 | 39.2% (active) |
| NC(CSC(c1ccccc1)(c1ccccc1)c1ccc(-c2ccccc2)cc1)C(=O)O (stereo unspecified) | -4.58% |
| Cc1ccc(-c2cnc(C(O)c3cc(Cl)cc(Cl)c3)[nH]2)cc1 (stereo unspecified) | 2.03% |
| CN1/C(=c2/s/c(=C3/C(=O)N(c4ccccc4)NC3=Nc3ccccc3)n(C)c2=O)C(C)(C)c2ccccc21 | 66.2% (active) |
| O=C(c1ccc[nH]c1=S)N1CCN(S(=O)(=O)c2ccc(Br)cc2Cl)CC1 | 0.57% |
| O=[N+]([O-])c1ccc(COc2ccccc2CN2CCOCC2)cc1 | 4.14% |
| COc1ccc(CNC(=O)CN(Cc2ccc(Cl)cc2)S(C)(=O)=O)cc1 | 1.96% |
| C=CCn1c(SCC(=O)NC(=O)Cc2ccccc2)nc2ccccc2c1=O | 1.95% |
| COc1ccc(C(C)=O)cc1COC(=O)Cn1cnc2ccccc2c1=O | 3.19% |
| COc1ccc(CN2CCCCC2C)cc1OC (stereo unspecified) | -0.13% |
| Cc1ccc(C(=O)OCC(=O)NC2CCCCCCC2)cc1C | -0.78% |
| CC(C)C[C@H](NC(=O)[C@@H]1O[C@H]1C(=O)O)C(=O)NCCCCN=C(N)N | 2.71% |
| COc1cc(O)c2c(=O)c3c(O)c(O)ccc3oc2c1OC | 3.57% |
| O=C(Nc1cccc(-c2nc3ccccc3[nH]2)c1)c1ccc(C(=O)Nc2cccc(-c3nc4ccccc4[nH]3)c2)cc1 | 81.8% (active) |
| Cc1ccccc1OCCC(=O)Nc1c(C)n(C)n(-c2ccccc2)c1=O | -0.09% |
| Cc1ccc(C)c(C(=O)COC(=O)Cn2[nH]c(=O)c3ccccc3c2=O)c1 | -0.2% |

| SMILES | activity change |
| --- | --- |
| O=C(CCN1C(=O)c2ccccc2C1=O)NNC(=O)c1ccc(Cl)cc1Cl | -1.42% |
| O=C(CCN1C(=O)/C(=C/c2cccs2)SC1=S)NNC(=O)c1cccc(O)c1 | 42.1% (active) |
| CCCCc1nccn1CCn1ccnc1CCCC | -1.42% |
| Cc1nc(SCC(=O)N2CCc3ccccc3C2)c2c(C)c(C)sc2n1 | -0.31% |
| CC1CCCCC1NC(=O)C1CCCN1S(=O)(=O)c1cccc2nsnc12 (stereo unspecified) | -0.79% |
| CC(O)c1nc2ccccc2n1Cc1ccc([N+](=O)[O-])cc1 (stereo unspecified) | -3.67% |
| Cc1cccc(NC(=O)c2ccc(S(=O)(=O)N(C)CC3CCCO3)cc2)c1C (stereo unspecified) | -0.21% |
| O=C(NC1CCCCC1)C(c1cc2ccccc2o1)n1c(=O)c(-c2ccco2)nc2ccccc21 (stereo unspecified) | 45.8% (active) |
| COc1cccc(-c2ccc3c(c2)S(=O)(=O)c2cccc(C(=O)O)c2C3=O)c1OC | 1.88% |
| NC(=O)C1(Nc2ccc([N+](=O)[O-])cc2)CCCC1 | -1.78% |
| CCCN(CCC)c1nc2c(C)cccn2c(=O)c1/C=C1/SC(=S)N(Cc2ccco2)C1=O | 8.02% |
| O=C1Nc2cc(C(=O)N3CCN(c4ccc(F)cc4)CC3)ccc2NC1CSCc1cccc(F)c1 (stereo unspecified) | 102% (active) |
| COc1ccc(/C=C(\NC(=O)c2ccccc2)C(=O)NCCN2CCOCC2)cc1OC | -1.85% |
| Cc1nc(SCC(=O)Nc2cc(C)on2)c2c(C)c(C)sc2n1 | 49.9% (active) |
| COc1ccc(/C(C)=N/N2CCOCC2)c(O)c1 | 1.11% |
| CCN(CC(=O)NCc1cccs1)C(=O)/C=C/c1ccc(C)cc1 | 0.98% |
| Cc1nc2ccccc2n1CC(O)c1ccccc1 (stereo unspecified) | -4.17% |
| CC(=O)N1C(=O)/C(=C2\SC(=S)N(NC(=O)c3ccc(O)cc3)C2=O)c2ccccc21 | -1.57% |
| O=C(O)c1ccc(NN=CC2=C(N3CCOCC3)/C(=C/c3ccccc3)CC2)cc1 | 41.5% (active) |
| CC(=O)NC(CC(=O)Nc1nc(-c2ccccc2)c(C(C)=O)s1)c1ccccc1 (stereo unspecified) | 0.99% |
| COc1cccc(NS(=O)(=O)c2ccc3[nH]cc(C(=O)NCCCOC(C)C)c(=O)c3c2)c1 | 0.82% |
| Fc1cccc(Cc2c(-c3ccc(Cl)cc3)nc3ccc(Cl)cn23)c1 | 6.82% |
